Most compounds without a hit are left out; they make up all but 3.3% or so of the library.
AmpC detergent – qHTS Inhibitors of AmpC Beta-Lactamase (assay with detergent); AmpC hydrolysis of nitrocefin, absorbance 480 nm, 0.01% Triton; Potency, µM (top dose mostly 114 µM), without a hit: at the top dose activity change, negative = inhibition, actives largely listed as inhibitors; hit rate 0.041% among 370,000;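 also: 0% = no-compound wells and -100% = no-enzyme wells; nearly all actives have a fitted effect of over 25% in size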
Target sequence (P00811 whole entry, looked up): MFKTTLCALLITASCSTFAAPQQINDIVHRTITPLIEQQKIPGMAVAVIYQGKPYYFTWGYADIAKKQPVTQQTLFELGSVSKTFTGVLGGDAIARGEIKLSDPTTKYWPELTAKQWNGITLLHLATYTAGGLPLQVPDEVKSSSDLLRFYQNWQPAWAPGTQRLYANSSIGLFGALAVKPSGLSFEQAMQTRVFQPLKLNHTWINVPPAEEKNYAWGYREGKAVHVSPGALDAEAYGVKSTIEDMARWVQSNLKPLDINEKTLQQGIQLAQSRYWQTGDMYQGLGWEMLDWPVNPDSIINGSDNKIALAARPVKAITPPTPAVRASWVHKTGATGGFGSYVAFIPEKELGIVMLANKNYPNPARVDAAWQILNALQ
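20 mM phosphate pH 7.0 + 0.01% (detergent screen) or 0.0001% Triton X-100; 5.3 nM AmpC reagent; cpd preinc 15 min RT; nitrocefin (800 uM stock) to start; A480 q20 s × 4 min; Activity was normalised to no-enzyme and no-compound control wells.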
Sm TGR block – qHTS Assay for the Inhibitors of Schistosoma Mansoni Peroxiredoxins; Potency, µM (titrated, usually from 114 µM), without a hit: at the top dose activity change, negative = inhibition, most hits filed as inhibitors; purified TGR, DTNB reduction, TNB absorbance 405 nm; Schistosoma mansoni thioredoxin glutathione reductase (TGR), Q962Y6; hit rate 3% among 360,000; also: % is scaled to controls: 0 for no effect and ±100 for the full control effect; nearly all actives have a fitted effect of over 60% in size
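First, TGR (20 nM dispensed) and NADPH were mixed with compound. Second, a 15 min room-temperature incubation followed. Third, further NADPH and then DTNB were added to start the reaction. Finally, TNB absorbance was monitored kinetically.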
RE007 growth inh – qHTS Assay for Inhibitors of the HIV-1 protein Vpr; S. pombe RE007 Vpr strain, BacTiter-Glo ATP luminescence, 24 h; Potency, µM (doses to about 92.2 µM), for inactives: top-dose activity change, negative = less growth, hits mostly inhibitors; hit rate 0.21% among 360,000; AID 651644, 2012; active = well fitted falling curve with a large enough effect; inconclusive = small, poorly fitted or top-dose-only effect; inactive = no such curve, though single readings can be large or run the other way; also: % is scaled to controls: 0 for no effect and ±100 for the full control effect; nearly all actives have a fitted effect of over 50% in size
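Fission yeast RE007 carrying one integrated HIV-1 vpr copy, seeded at OD 0.01 in PMG+AL medium with 23 nL pinned compound. Grown 24 h at 30 degrees; viability read by BacTiter-Glo luminescence after 5 min.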
AmpC inh no detg – qHTS Inhibitors of AmpC Beta-Lactamase (assay without detergent). P00811. AmpC nitrocefin hydrolysis, absorbance 480 nm, 0.0001% Triton. Potency, µM (highest dose often 57.1 µM), for the others: top-dose activity change, negative = inhibition, most hits filed as inhibitors. hit rate 0.52% among 330,000;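 also: plate controls were no compound for no effect and no enzyme for full effect; nearly all actives have a fitted effect of over 20% in size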
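AmpC (5.3 nM in the dispensed reagent) in 20 mM phosphate pH 7.0 with 0.01% (detergent screen) or 0.0001% Triton X-100 was preincubated with compounds for 15 min at room temperature. Nitrocefin was then added from an 800 uM solution, and hydrolysis was followed at 480 nm.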
SARS PLP yeast – qHTS of Yeast-based Assay for SARS-CoV PLP; S. cerevisiae expressing SARS-CoV PLpro, growth rescue; Potency, µM (series often up to 32.9 µM), for inactives: at the top dose activity, positive = growth rescue, usual class: activators; hit rate 0.19% among 330,000; calls by dose curve; also: 0% is about no effect; nearly all actives have a fitted effect of over 55% in size
TbPYK inhibitor – qHTS of Trypanosoma Brucei Inhibitors; pyruvate kinase (Trypanosoma brucei), Q57TT1; TbPYK enzyme, Kinase-Glo Plus ATP luminescence, 45 min; Potency, µM (doses to about 76.8 µM), for the others: top-dose activity, negative = inhibition, hits mostly inhibitors; hit rate 0.12% among 410,000; AID 624173, 2012; also: % is scaled to controls: 0 for no effect and ±100 for the full control effect; nearly all actives have a fitted effect of over 50% in size
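Readout: single end-point luminescence (Kinase-Glo Plus, 10 min). Reaction conditions were TbPYK/substrate plus 130 uM ADP, 45 min at RT, pH 7.2 TEA buffer. No-enzyme wells served as controls, and data were normalized before concentration-response fitting.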
Numbers without * were called inactive; ? = inconclusive; · = not tested or not shown; [ ] = remark or other dose. Unless noted, calls follow the shape of the dose curve; as a rule, active = well fitted curve in the direction sought with a large enough effect; inconclusive = small, poorly fitted or top-dose-only effect, or another doubt; inactive = no such curve, though single readings can be large; an effect the other way counts as inactive or inconclusive. Potency is read from the fitted curve at half-maximal effect.

SMILES	AmpC detergent	Sm TGR block	RE007 growth inh	AmpC inh no detg	SARS PLP yeast	TbPYK inhibitor
COc1ccc(N2CCN(C(=O)Cn3nc(Cc4cccnc4)c4ccccc4c3=O)CC2)cc1	-2%	-10%	·	·	·	3%
C=CCSC1=NN2CCS(=O)(=O)N=C2S1	-3%	7%	6%	-6%	5%	0%
CC(=O)O/N=C1\C(=O)N(Cc2ccc(C)cc2)c2ccccc21	?	16µM*	7%	-31%	-7%	4%
CCCC(c1nnnn1CS(=O)(=O)c1ccc(C)cc1)N1CCN(c2ccccc2)CC1 (stereo not given)	-13%	1%	4%	-7%	1%	-2%
Cc1ccc(C)c(NC(=O)c2cc3ccccn3n2)c1	?	-2%	-9%	4.5µM*	-5%	-5%
Cc1cc(Cl)ccc1OCC(=O)Nc1nc(-c2cccs2)cs1	1%	6%	?	18µM*	-13%	-6%
Cc1cc(C)c(OCC(=O)OCCNC(=O)c2cccnc2)c(C)c1	?	35µM*	2%	-17%	24%	-9%
CN(Cc1ccccc1)c1nc(-c2ccc(F)cc2)cc(C(F)(F)F)n1	11%	9%	·	·	·	5%
COc1ccc(C(=O)CC(Nc2ccc([N+](=O)[O-])cc2)c2ccc(OC)cc2)cc1 (stereo not given)	5%	6%	-5%	-30%	-6%	-3%
Cc1nc2ccccn2c1C(=O)N/N=C/c1ccc([N+](=O)[O-])o1	-8%	14µM*	-21%	-24%	-1%	0%
COc1ccc2c(c1OC)C(=O)OC2Nc1nc(-c2cc3cc(Br)ccc3oc2=O)cs1 (stereo not given)	-11%	-26%	?	32µM*	-4%	5%
CCc1ccc(CNC(=O)CCCN2C(=O)CCn3nc(-c4cccn4C)cc32)cc1	15%	2%	·	·	·	-3%
O=C(Nc1cc(Cl)cc(Cl)c1)c1ccc(F)c(S(=O)(=O)NC2CCCC2)c1	11%	-2%	·	·	·	-5%
O=C(N/N=C/c1c[nH]c2ccccc12)c1cc(Cl)ccc1O	-9%	-35%	-1%	16µM*	-4%	6%
CN1C(=S)N(c2ccccc2)C(=O)/C1=C/c1ccco1	-6%	?	?	-16%	5%	-1%
Cc1cc(C(=O)CSc2nnnn2-c2ccc(O)cc2)c(C)n1Cc1ccc2c(c1)OCO2	-8%	0%	-9%	2.2µM*	3%	0%
Fc1ccc(CNc2nc3ccc(Cl)cc3n3nnnc23)cc1	6%	-8%	·	·	·	-6%
CCOc1ccccc1N(C)C(=O)CCS(=O)(=O)c1ccc2c(c1)NC(=O)C(C)S2 (stereo not given)	-5%	35µM*	8%	4%	1%	-8%
C#CCNC(=O)C1=C[C@H](c2ccccc2)C[C@H](OCCCCO)O1	8%	14µM*	1%	20%	1%	0%
O=C1C2C3C=CC(CC3)C2C(=O)N1/N=C/c1ccccc1O (stereo not given)	4%	26%	-10%	-34%	5.6µM*	0%
COc1ccc(NC(=O)c2sc3nc4n(c(=O)c3c2C)CCC4)cc1Cl	29%	7%	·	·	·	1%
O=C(COC(=O)CSc1ccc([N+](=O)[O-])cc1)NC1CCCCCCC1	?	-3%	36%	32µM*	-17%	-4%
CCN(Cc1ccccc1)C(=O)Cn1c(=O)n(-c2ccc(Cl)cc2)c(=O)c2c(C)c(C)sc21	6%	2%	·	·	·	1%
CC(C)NS(=O)(=O)c1ccc(CCC(=O)NCc2ccco2)cc1	8%	45µM*	5%	-18%	2%	0%
CC(C)Oc1ccc(CNC(=O)c2ccccc2NC(=O)c2nsc3ccccc23)cc1	0%	-2%	·	·	·	3%[15.4 µM]
SMILES	AmpC detergent	Sm TGR block	RE007 growth inh	AmpC inh no detg	SARS PLP yeast	TbPYK inhibitor
CN1CCN(C2CCN(Cc3ccc(O)c4ncccc34)CC2)CC1	?	1.6µM*	·	-11%	?	3%
Cc1nc2c(-c3ccccc3)c(C)nn2c(C)c1CCC(=O)Nc1ccccc1F	11%	6%	·	·	·	0%
COc1ccc(CNC(=O)c2ccc(NC(=O)N3CCCCc4ccccc43)cc2)c(OC)c1	0%	9%	·	·	·	-5%
CCCCN1C(=O)CN(C2CCCCCC2)C(=O)C1c1ccc(OC(C)C)c(OC)c1 (stereo not given)	-7%	?	·	·	·	-9%
COc1ccccc1NC(=O)Cn1c(=O)n(CCCCCC(=O)NCc2ccccc2)c(=O)c2sccc21	9%	1%	·	·	·	2%
O=C(CCNc1ccc(Cl)c(C(F)(F)F)c1)c1ccco1	-13%	?	-50%	-11%	-8%	1%
O=C(NCc1ccco1)c1cccc(S(=O)(=O)N2CCCCC2)c1	-10%	25µM*	-12%	-25%	-15%	-7%
COc1ccc(C(=O)Nc2ccccc2C(=O)OCc2cc(=O)n3nc(C4CC4)sc3n2)cc1	-7%	-2%	·	·	·	-4%
O=C1CC(Sc2cccs2)C(=O)N1c1ccccc1 (stereo not given)	-8%	6.3µM*	?	-20%	-6%	-5%
Cc1ccc(NC(=O)CN2C(=O)N/C(=C/c3cc(C)n(-c4ccc(C(=O)O)cc4)c3C)C2=O)cc1	-3%	45µM*	-6%	-19%	3%	-1%
O=C1CC(N2CCCCC2)C(=O)N1c1ccccc1 (stereo not given)	?	32µM*	40µM*	-13%	-90%	2%
COc1ccc(-c2cc(C(F)(F)F)n3nc(C(=O)Nc4sc5c(c4C(=O)OC(C)C)CCC(C)C5)cc3n2)cc1 (stereo not given)	10%	0%	·	·	·	0%
CCCCCn1c(=O)c(Cc2ccccc2)c(O)c2ccccc21	?	-7%	-3%	-19%	-7%	0%
CCc1ccc(CN(C)C(=O)CC2C(=O)NCCN2Cc2ccoc2)cc1 (stereo not given)	6%	18µM*	7%	39%	-1%	-2%
COc1cccc(F)c1C(C[N+](=O)[O-])c1c(N)n(C)c(=O)n(C)c1=O (stereo not given)	2%	-12%	16µM*	-11%	-21%	-1%
COc1ccc2cc3cc(C(=O)NCc4ccco4)oc3nc2c1	-1%	?	-17%	-13%	-5%	-1%
COC(=O)C1=C(C)NC(=O)/C1=C\c1cc(C)n(-c2c(C)cccc2C)c1C	?	-34%	-10%	-9%	-40%	-10%
COC(=O)c1ccc(-c2ccc(C(c3c(C)[nH][nH]c3=O)c3c(C)[nH][nH]c3=O)o2)cc1	?	8.9µM*	7%	-51%	-8%	-19%
Cc1ccccc1OCc1nc2ccccc2c(=O)n1/N=C/c1ccco1	2%	40µM*	7%	-14%	-16%	-1%

Screens deposited in PubChem by National Center for Advancing Translational Sciences (NCATS).
